# In PMC7862700, “An all-to-all approach to the identification of sequence-specific readers for epigenetic DNA modifications on cytosine”:
# What was measured:
# Assay in all cases: DAPPL (digital affinity profiling via proximity ligation, sequencing); 10 mM Tris-HCl pH 7.5, 50 mM NaCl, 1 mM DTT, 4% glycerol, room temperature, 30 min; GST-TFs on glutathione beads, 16-mer random dsDNA library, 0.1% formaldehyde crosslink after washing; high values mean tight binding
# FLI1 = target: T1, FLI1 (Homo sapiens, UniProt Q01543 1-452); conditions: protein: recombinant; tags: N-terminal GST; dsDNA, one strand shown
# T1 sequence: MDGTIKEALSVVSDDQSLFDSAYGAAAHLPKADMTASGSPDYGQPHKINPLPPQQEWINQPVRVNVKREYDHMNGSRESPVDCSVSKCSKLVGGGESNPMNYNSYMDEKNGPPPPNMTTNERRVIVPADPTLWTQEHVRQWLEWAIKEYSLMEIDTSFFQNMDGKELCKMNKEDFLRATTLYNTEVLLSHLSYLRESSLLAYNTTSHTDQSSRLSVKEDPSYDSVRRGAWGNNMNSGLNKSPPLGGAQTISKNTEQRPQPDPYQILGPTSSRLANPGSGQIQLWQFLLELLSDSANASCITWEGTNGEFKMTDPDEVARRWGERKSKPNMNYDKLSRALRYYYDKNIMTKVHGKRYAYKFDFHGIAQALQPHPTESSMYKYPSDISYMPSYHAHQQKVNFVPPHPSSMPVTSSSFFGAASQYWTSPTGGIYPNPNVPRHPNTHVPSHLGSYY
# Outline: (§1)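 The binding signal reported is, for every hexamer, its read frequency for a factor over its read frequency for the tag-only sample. Reads came from pools of yeast-expressed, GST-fused human transcription factors on glutathione beads, barcoded with DNA and mixed with that sample, which were incubated with 200 nmole of a random double-stranded 16-mer DNA library in Tris/NaCl/DTT/glycerol buffer at room temperature for 30 min. After washing, the pools were crosslinked with 0.1% formaldehyde, proximity-ligated with BsaI/T4 ligase for 1 h at 37 °C, PCR-amplified and sequenced on an Illumina NextSeq500.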
# ELK1 = target: T2, ELK1 (Homo sapiens, UniProt P19419 1-428); conditions: protein: recombinant; tags: N-terminal GST; dsDNA, one strand shown
# T2 sequence: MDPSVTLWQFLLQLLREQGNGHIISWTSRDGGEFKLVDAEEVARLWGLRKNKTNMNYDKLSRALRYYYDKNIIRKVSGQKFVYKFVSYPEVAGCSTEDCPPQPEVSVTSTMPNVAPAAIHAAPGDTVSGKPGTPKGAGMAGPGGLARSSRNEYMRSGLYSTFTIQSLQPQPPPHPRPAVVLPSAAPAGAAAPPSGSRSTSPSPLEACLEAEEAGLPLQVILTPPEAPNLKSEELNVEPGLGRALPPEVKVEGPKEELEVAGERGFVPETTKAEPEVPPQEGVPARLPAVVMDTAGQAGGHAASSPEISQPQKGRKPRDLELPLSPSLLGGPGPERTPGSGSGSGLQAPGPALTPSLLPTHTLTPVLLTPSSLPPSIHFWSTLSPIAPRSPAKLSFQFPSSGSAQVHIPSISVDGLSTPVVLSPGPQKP
# Outline: as §1
# GABPA = target: T3, GABPA (Homo sapiens, UniProt Q06546 1-454); conditions: protein: recombinant; tags: N-terminal GST; dsDNA, one strand shown
# T3 sequence: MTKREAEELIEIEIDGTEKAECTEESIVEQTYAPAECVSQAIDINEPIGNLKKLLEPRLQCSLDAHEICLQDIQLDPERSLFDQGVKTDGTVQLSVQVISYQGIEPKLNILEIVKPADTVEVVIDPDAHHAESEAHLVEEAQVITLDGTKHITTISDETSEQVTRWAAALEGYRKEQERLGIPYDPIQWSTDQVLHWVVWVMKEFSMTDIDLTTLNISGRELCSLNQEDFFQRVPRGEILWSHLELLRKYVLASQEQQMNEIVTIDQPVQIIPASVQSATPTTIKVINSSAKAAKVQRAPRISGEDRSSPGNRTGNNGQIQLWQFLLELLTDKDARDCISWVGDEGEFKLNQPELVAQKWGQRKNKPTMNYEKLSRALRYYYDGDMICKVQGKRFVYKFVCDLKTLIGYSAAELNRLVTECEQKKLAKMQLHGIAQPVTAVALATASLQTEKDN
# Outline: as §1
# ERG = target: T4, ERG (Homo sapiens, UniProt P11308 1-479); conditions: protein: recombinant; tags: N-terminal GST; dsDNA, one strand shown
# T4 sequence: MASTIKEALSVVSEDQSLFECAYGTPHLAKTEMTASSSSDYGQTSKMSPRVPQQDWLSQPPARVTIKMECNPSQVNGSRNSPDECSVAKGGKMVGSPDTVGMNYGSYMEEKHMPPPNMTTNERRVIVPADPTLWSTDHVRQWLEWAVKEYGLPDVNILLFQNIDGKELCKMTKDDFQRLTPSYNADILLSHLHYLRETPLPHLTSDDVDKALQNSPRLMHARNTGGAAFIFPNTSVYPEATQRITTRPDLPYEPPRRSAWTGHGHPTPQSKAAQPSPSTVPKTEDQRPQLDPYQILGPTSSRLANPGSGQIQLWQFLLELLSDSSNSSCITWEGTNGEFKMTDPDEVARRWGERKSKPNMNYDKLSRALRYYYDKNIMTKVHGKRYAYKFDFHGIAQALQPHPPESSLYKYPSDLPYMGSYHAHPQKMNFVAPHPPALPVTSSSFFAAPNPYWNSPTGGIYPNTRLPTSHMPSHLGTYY
# Outline: as §1
# ELF1 = ELF1 (Homo sapiens, UniProt P32519 1-619); conditions: protein: recombinant; tags: N-terminal GST; dsDNA, one strand shown
# Outline: as §1
# EHF = target: T5, EHF (Homo sapiens, UniProt Q9NZC4 1-300); conditions: protein: recombinant; tags: N-terminal GST; dsDNA, one strand shown
# T5 sequence: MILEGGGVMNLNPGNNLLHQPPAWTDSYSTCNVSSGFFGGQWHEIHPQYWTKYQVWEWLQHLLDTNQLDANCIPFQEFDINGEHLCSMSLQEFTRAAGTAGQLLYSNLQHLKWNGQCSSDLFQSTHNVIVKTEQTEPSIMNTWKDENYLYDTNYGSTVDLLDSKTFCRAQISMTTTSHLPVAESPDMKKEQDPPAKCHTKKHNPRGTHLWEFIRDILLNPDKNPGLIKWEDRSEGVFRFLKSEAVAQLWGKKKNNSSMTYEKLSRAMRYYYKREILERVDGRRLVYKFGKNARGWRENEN
# Outline: as §1
# SPI1 = SPI1 (Homo sapiens, UniProt P17947 1-270); conditions: protein: recombinant; tags: N-terminal GST; dsDNA, one strand shown
# Outline: as §1
# SPIB = SPIB (Homo sapiens, UniProt Q01892 1-262); conditions: protein: recombinant; tags: N-terminal GST; dsDNA, one strand shown
# Outline: as §1
# ELK3 = target: T6, ELK3 (Homo sapiens, UniProt P41970 1-407); conditions: protein: recombinant; tags: N-terminal GST; dsDNA, one strand shown
# T6 sequence: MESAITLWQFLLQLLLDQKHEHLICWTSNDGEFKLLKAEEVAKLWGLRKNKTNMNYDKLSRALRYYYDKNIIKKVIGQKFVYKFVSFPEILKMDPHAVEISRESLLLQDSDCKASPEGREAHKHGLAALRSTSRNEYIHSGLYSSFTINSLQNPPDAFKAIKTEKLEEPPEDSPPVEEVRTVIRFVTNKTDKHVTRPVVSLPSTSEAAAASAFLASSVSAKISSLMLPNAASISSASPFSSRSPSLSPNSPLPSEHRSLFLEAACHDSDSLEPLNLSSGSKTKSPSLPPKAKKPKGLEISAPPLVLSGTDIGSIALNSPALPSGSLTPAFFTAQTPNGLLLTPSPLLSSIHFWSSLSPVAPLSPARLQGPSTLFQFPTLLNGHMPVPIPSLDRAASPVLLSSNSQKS
# Outline: as §1
# FEV = target: T7, FEV (Homo sapiens, UniProt Q99581 1-238); conditions: protein: recombinant; tags: N-terminal GST; dsDNA, one strand shown
# T7 sequence: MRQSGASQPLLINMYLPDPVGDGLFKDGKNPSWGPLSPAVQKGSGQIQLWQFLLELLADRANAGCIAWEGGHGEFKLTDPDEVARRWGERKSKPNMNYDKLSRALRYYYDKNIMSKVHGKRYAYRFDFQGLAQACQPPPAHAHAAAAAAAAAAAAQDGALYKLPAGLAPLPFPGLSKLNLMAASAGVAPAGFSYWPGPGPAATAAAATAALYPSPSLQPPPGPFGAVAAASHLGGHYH
# Outline: as §1
# ETV5 = ETV5 (Homo sapiens, UniProt P41161 1-510); conditions: protein: recombinant; tags: N-terminal GST; dsDNA, one strand shown
# Outline: as §1
# HSF1 = HSF1 (Homo sapiens, UniProt Q00613 1-529); conditions: protein: recombinant; tags: N-terminal GST; chain copies: 3; dsDNA, one strand shown
# Outline: as §1
# SPIC = target: T8, SPIC (Homo sapiens, UniProt Q8N5J4 1-248); conditions: protein: recombinant; tags: N-terminal GST; dsDNA, one strand shown
# T8 sequence: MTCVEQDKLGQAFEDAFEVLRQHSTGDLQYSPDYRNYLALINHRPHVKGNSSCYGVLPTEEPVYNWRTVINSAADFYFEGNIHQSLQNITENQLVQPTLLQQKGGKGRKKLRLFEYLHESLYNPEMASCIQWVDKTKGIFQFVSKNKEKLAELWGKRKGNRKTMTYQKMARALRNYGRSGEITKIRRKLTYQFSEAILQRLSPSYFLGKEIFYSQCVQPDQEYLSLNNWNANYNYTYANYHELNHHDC
# Outline: as §1
# ELF4 = ELF4 (Homo sapiens, UniProt Q99607 1-663); conditions: protein: recombinant; tags: N-terminal GST; dsDNA, one strand shown
# Outline: as §1
# ELK4 = target: T9, ELK4 (Homo sapiens, UniProt P28324-2 1-405); conditions: protein: recombinant; tags: N-terminal GST; dsDNA, one strand shown
# T9 sequence: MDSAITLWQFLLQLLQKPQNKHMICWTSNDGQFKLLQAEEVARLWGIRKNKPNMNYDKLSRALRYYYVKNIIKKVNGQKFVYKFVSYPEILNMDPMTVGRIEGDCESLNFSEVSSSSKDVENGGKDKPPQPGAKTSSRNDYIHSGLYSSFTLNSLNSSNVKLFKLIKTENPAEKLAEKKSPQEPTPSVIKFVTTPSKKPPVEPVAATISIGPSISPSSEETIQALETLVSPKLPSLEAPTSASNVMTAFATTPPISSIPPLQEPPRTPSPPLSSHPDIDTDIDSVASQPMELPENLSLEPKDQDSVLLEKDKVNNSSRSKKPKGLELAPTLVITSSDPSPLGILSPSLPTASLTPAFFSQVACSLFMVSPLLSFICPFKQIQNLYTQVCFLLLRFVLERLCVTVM
# Outline: as §1
# ETV2 = target: T10, ETV2 (Homo sapiens, UniProt O00321 1-342); conditions: protein: recombinant; tags: N-terminal GST; dsDNA, one strand shown
# T10 sequence: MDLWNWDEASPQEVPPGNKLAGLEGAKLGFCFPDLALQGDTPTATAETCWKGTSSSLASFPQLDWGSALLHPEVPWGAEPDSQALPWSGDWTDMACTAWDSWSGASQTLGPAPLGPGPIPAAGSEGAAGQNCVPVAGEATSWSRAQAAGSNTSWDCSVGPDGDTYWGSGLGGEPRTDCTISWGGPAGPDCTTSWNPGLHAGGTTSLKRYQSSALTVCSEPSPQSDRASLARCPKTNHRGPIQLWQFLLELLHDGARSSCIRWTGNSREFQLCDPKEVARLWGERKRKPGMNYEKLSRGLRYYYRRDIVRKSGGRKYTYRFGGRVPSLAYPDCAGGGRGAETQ
# Outline: as §1
# ELF3 = target: T11, ELF3 (Homo sapiens, UniProt P78545 1-371); conditions: protein: recombinant; tags: N-terminal GST; dsDNA, one strand shown
# T11 sequence: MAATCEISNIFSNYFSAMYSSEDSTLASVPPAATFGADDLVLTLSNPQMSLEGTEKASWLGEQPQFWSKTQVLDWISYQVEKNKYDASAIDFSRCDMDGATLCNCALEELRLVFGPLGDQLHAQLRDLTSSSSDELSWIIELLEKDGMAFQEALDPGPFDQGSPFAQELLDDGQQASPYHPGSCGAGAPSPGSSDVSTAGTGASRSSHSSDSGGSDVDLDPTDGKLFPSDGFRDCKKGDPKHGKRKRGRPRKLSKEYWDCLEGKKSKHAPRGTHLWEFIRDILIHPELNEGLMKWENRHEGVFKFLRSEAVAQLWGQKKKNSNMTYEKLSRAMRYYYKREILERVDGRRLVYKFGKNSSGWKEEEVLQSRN
# Outline: as §1
# ETV1 = ETV1 (Homo sapiens, UniProt P50549 1-477); conditions: protein: recombinant; tags: N-terminal GST; dsDNA, one strand shown
# Outline: as §1
# Sequence of HSF1 (Q00613 whole entry): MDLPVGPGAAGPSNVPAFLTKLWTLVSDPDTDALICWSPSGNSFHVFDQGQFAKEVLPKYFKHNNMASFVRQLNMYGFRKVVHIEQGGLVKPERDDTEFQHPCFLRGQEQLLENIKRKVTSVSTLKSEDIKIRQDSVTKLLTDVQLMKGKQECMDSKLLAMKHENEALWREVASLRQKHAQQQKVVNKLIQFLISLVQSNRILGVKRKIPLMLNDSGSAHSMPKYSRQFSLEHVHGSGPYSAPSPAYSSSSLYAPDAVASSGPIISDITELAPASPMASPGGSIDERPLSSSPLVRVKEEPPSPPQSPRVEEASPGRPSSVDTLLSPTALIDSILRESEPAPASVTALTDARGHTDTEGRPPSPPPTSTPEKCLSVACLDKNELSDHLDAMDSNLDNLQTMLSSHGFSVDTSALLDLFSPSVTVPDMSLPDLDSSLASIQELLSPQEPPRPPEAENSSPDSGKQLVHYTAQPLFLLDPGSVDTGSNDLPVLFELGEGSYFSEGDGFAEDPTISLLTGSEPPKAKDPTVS
# Sequence of SPIB (Q01892 whole entry): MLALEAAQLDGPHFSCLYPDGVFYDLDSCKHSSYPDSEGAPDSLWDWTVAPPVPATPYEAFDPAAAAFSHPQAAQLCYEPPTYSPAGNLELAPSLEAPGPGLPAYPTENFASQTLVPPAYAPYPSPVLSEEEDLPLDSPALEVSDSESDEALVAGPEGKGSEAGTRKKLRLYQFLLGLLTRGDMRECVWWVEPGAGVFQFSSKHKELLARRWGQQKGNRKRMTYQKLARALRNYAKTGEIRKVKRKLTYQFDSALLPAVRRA
# Sequence of ELF1 (P32519 whole entry): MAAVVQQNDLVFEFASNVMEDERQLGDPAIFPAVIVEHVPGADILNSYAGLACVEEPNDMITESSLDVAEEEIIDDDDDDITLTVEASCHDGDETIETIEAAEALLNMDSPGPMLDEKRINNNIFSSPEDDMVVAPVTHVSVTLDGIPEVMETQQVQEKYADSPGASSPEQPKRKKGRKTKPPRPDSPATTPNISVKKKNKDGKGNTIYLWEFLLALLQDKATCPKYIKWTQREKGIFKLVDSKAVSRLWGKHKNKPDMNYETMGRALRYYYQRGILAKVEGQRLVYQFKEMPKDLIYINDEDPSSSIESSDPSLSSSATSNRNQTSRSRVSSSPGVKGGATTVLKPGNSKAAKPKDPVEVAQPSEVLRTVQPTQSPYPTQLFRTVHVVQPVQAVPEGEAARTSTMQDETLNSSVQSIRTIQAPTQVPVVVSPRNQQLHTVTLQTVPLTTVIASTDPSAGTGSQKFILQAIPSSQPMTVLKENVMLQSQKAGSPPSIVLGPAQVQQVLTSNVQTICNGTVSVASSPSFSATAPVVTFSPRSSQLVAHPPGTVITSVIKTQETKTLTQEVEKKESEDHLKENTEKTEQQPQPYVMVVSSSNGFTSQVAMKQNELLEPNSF
# Sequence of ETV5 (P41161 whole entry): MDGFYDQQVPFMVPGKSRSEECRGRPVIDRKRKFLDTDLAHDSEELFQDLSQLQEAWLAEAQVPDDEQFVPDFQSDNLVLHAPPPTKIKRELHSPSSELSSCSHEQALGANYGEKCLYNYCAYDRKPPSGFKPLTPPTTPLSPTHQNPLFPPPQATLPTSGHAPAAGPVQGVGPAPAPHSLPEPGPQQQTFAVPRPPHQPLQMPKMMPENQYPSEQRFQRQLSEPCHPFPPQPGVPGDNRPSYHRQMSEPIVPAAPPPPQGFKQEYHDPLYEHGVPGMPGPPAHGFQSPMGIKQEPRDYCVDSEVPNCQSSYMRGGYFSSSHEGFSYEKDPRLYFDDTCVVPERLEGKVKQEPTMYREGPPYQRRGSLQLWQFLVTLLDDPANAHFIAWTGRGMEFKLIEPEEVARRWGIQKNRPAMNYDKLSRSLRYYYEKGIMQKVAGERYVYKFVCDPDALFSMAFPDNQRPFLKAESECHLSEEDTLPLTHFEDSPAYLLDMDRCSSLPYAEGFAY
# Sequence of ELF4 (Q99607 whole entry): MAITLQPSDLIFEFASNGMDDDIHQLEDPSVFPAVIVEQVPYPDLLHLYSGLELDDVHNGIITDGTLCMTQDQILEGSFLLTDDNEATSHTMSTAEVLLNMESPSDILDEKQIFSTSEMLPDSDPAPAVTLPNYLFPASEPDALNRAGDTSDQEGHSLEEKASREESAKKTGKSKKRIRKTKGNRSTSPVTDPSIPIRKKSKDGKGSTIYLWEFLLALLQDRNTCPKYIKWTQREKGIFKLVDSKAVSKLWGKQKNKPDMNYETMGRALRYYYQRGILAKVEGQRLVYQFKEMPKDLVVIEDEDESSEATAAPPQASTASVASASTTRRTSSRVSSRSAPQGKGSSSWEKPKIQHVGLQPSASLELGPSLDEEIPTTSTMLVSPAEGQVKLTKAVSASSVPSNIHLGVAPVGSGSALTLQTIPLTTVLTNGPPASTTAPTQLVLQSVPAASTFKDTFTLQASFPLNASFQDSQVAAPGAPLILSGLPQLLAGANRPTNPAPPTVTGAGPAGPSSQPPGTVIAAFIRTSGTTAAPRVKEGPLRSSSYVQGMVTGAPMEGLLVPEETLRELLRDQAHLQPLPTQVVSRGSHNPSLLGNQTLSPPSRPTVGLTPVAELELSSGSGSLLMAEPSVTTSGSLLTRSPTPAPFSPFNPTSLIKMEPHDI
# Sequence of ETV1 (P50549 whole entry): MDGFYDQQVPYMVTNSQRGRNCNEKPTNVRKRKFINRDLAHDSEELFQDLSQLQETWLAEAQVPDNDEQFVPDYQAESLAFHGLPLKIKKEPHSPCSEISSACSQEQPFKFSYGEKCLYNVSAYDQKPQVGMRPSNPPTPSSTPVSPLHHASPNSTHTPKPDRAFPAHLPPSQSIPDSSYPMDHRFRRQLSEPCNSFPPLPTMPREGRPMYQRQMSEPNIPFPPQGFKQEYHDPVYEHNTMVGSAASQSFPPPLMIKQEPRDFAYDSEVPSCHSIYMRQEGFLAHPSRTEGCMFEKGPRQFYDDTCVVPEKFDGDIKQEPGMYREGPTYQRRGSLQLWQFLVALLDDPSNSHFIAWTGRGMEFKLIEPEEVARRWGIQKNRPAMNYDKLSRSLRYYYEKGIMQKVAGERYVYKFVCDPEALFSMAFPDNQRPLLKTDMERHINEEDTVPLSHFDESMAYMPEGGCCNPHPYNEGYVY
sequence,measurement,setting,value
TCGCAC,binding signal,FLI1,"1.11 fold enrichment (6-mer frequency, TF over GST control)"
same,binding signal,ELK1,"1.1 fold enrichment (6-mer frequency, TF over GST control)"
same,binding signal,GABPA,"1.09 fold enrichment (6-mer frequency, TF over GST control)"
same,binding signal,ERG,"1.07 fold enrichment (6-mer frequency, TF over GST control)"
same,binding signal,ELF1,"1.13 fold enrichment (6-mer frequency, TF over GST control)"
same,binding signal,EHF,"1.06 fold enrichment (6-mer frequency, TF over GST control)"
same,binding signal,SPI1,"1.13 fold enrichment (6-mer frequency, TF over GST control)"
same,binding signal,SPIB,"1.02 fold enrichment (6-mer frequency, TF over GST control)"
same,binding signal,ELK3,"1.02 fold enrichment (6-mer frequency, TF over GST control)"
same,binding signal,FEV,"1.12 fold enrichment (6-mer frequency, TF over GST control)"
same,binding signal,ETV5,"1.01 fold enrichment (6-mer frequency, TF over GST control)"
same,binding signal,HSF1,"1.03 fold enrichment (6-mer frequency, TF over GST control)"
same,binding signal,SPIC,"1.06 fold enrichment (6-mer frequency, TF over GST control)"
same,binding signal,ELF4,"1.13 fold enrichment (6-mer frequency, TF over GST control)"
same,binding signal,ELK4,"1.08 fold enrichment (6-mer frequency, TF over GST control)"
same,binding signal,ETV2,"1.07 fold enrichment (6-mer frequency, TF over GST control)"
same,binding signal,ELF3,"1.18 fold enrichment (6-mer frequency, TF over GST control)"
same,binding signal,ETV1,"1.04 fold enrichment (6-mer frequency, TF over GST control)"
